This is an account of results in PubChem BioAssay (NCI).

What all share (assay): NCI-60 one-dose screen, 48 h (100 = growth as untreated, 0 = no growth, -100 = all killed)
Common to all, as to conditions: 10 µM unless noted

Test [1] relates to NCI-H23 lung.
The subject of test [2] is NCI-H226 lung.
Test [3] relates to NCI-H322M lung.
Test [4] concerns HOP-62 NSCLC.
The subject of test [5] is NCI-H460 lung.
The test system of test [6] is HOP-92 NSCLC.
Test [7] concerns NCI-H522 lung.
In test [8] the test system is A549/ATCC NSCLC.
The subject of test [9] is 786-0 renal.
The subject of test [10] is COLO 205 colon.
In test [11] the test system is DU-145 prostate.
For test [12], the system named is K-562 leukemia.
Test [13] deals with MALME-3M melanoma.
The subject of test [14] is MDA-MB-231 breast.
In test [15] the test system is RXF 393 renal.
Test [16] concerns SF-268 CNS.
The test system of test [17] is SF-295 CNS.
The subject of test [18] is SF-539 CNS.
For test [19], the system named is UACC-257 melanoma.
The subject of test [20] is M14 melanoma.

This is part of a sample that, as a whole, favours compounds with a hit. Of some 83,000 tested, about 20% had one in any assay.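 Testing used 96-well plates and a 48-hour single-concentration exposure. Example: -40 means 40% of the starting cells died.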 Unmarked numbers belong to inactive results. Activity calls are given as the source filed them. The calls were made as follows: active = growth percent below 10; inactive = the rest.

For the compound `CC(C)(Sc1cc(C(C)(C)C)c(O)c(C(C)(C)C)c1)Sc1cc(C(C)(C)C)c(OC(=O)CCCC(=O)O)c(C(C)(C)C)c1`, the growth was 39.9% in [1]; 66.2% in test [2]; 60.4% in [3]; 67% in [4]; 37% in test [5]; 40.2% in [6]. In addition, the growth was 46.4% in [7]; 35% in test [8]; 56.1% in [9]; 64.3% in test [10]; 59.4% in test [11]; 41.6% in test [12]. The growth in [13] is 75.4%; in test [14] it was 74.2%; in test [15] it was 73.3%; in [16], 63.1%; in test [17], 50.4%; in test [18] it was 62.7%. The growth was 74.6% in test [19] and 54.6% in test [20].

On to `COc1cc(OC)c(/C=C/C(=O)c2c(OC)cccc2OC)c(OC)c1`, for which the growth was -22% (active) in test [1]; 47.3% in test [2]; 1.28% (active) in [3]; 40.1% in [4]; 9.67% (active) in test [5]; -1.46% (active) in test [6]. The growth is -22.7% (active) in [7]; 6.84% (active) in test [8]; 16.5% in [9]; -13.4% (active) in test [10]; 6.79% (active) in test [11]; 10.5% in test [12]. Further, the growth in test [13] is 51.4%; in test [14], 15%; in test [15] it was -60.8% (active); in test [16] it was 32%; in [17] it was 1.38% (active); in test [18] it was -11.4% (active). The results for the growth in test [19] and in test [20] were 43.6% and -44.3% (active), respectively.

On to `S=c1sc2c(Cl)nc(-c3cccnc3)nc2n1-c1ccccc1`, for which the growth in [1] is 17.5%; in [2], 85.2%; in test [3] it was 61%; in test [4], 27.8%; in test [5], 57.4%; in test [6], 25.3%. Also, the growth in [7] is -65.8% (active); in [8], 79.9%; in test [9] it was 35.4%; in test [10], 80%; in test [11], 27.4%; in test [12] it was 0.869% (active). The growth in [13] is 65.8%; in test [14], -11.7% (active); in test [15], -42.1% (active); in [16] it was 14.6%; in [17], 96.1%; in test [18], 6.15% (active). The growth is 50% in test [19] and 33% in test [20].

In the case of `CC(C)COc1nc2c(c(=O)n(C)c(=O)n2C)n1C`, the growth in [1] was 98.5%; in test [2], 94.5%; in [3], 105%; in test [4], 99%; in [5], 105%; in test [6] it was 93.7%. In addition, the growth in [7] is 101%; in [8] it was 106%; in test [9], 104%; in test [10], 109%; in test [11], 111%; in [12] it was 98%. The growth in [13] was 121%; in [14], 108%; in [15], 126%; in test [16] it was 98.5%; in test [17], 112%; in [18] it was 91.8%. Moreover, the results for the growth in [19] and in test [20] were 67.2% and 108%, respectively.

As for `COC(=O)[C@]1(C)CCC[C@]2(C)[C@H]3C[C@H]4C(C(C)C)=C[C@]3(CC[C@H]21)[C@@H]1C(=O)CC[C@H](OCCC#N)[C@@H]14`, the growth in [1] is 84.7%; in test [2], 74.3%; in test [3], 106%; in test [4], 95%; in test [5], 94.7%; in test [6], 76.6%. Also, the growth is 89.9% in test [7]; 92.2% in [8]; 81% in [9]; 85.2% in [10]; 89.2% in test [11]; 89.9% in test [12]. Also, the growth is 85.9% in test [13]; 73.9% in test [14]; 55.5% in test [15]; 74.3% in [16]; 77.7% in [17]; 91.7% in test [18]. Moreover, the results for the growth in test [19] and in test [20] were 99.1% and 82.5%, respectively.

Regarding `COc1ccc(/C=N\Nc2nc(SCCC(C)C)nc(-c3ccc(OC)cc3)c2C#N)cc1`, the growth was 72.1% in [1]; 88.9% in test [2]; 80.8% in [3]; 18.4% in [4]; 13.9% in test [5]; 63.2% in test [6]. Also, the growth in [7] is 60.5%; in test [8] it was 70.9%; in test [9], -2.8% (active); in [10], 68%; in test [11] it was 72.8%; in test [12], 82%. Also, the growth in test [13] was 64.6%; in test [14] it was 77.6%; in test [15], 80.5%; in [16] it was 78.9%; in test [17], 17.4%; in [18], 24.6%. Also, the growth in [19] is 91.6%; in test [20] it was 87.6%.

`N=C(N)c1ccc(-c2ccc(-c3ccc(Cl)cc3Cl)s2)cc1`: the growth in test [1] was 56.5%; in test [2] it was 77.9%; in [3], 13.9%; in test [4] it was 34.1%; in test [5], -66.3% (active); in test [6], 75.2%. For the same compound, the growth in [7] is -28.6% (active); in test [8], -30.2% (active); in test [9], -18% (active); in test [10], -31.6% (active); in test [11], -24.7% (active); in test [12], -7.11% (active). The growth in test [13] is 73.9%; in test [14], -38% (active); in test [15] it was 87.3%; in test [16] it was 42.4%; in test [17], -30.6% (active); in [18], -28.9% (active). The growth is 88% in test [19] and 41.5% in test [20].

As to `C=C1C(=O)O[C@H]2[C@H]1CC/C(COC(=O)/C=C\C(=O)NCc1ccc(Cn3c(=O)sn(CCI)c3=O)cc1)=C\CC[C@@]1(C)O[C@@H]21`, the growth was 84.1% in test [1]; 83% in test [2]; 86.6% in test [3]; 130% in [4]; 91.9% in test [5]; 46% in test [6]. In addition, the growth is -84% (active) in test [7]; 98.1% in test [8]; 37.4% in test [9]; -32.8% (active) in [10]; 34.4% in test [11]; 4.34% (active) in test [12]. Moreover, the growth was -30% (active) in test [13]; 64.6% in [14]; 11.6% in test [15]; 70.2% in test [16]; 105% in test [17]; 52% in test [18]. Also, the growth in test [19] was 67.7%; in test [20], 36.2%.

For `CC(C)=CCC[C@](C)(O)[C@H]1CC[C@]2(C)[C@@H]1CC[C@@H]1[C@@]3(C)C/C(=C/c4ccco4)C(=O)C(C)(C)[C@@H]3CC[C@]12C`, the growth in [1] is 101%; in test [2], 103%; in [3] it was 103%; in [4], 102%; in test [5], 106%; in [6] it was 98.2%. Further, the growth is 102% in test [7]; 107% in [8]; 99.6% in [9]; 110% in test [10]; 113% in [11]; 99.2% in [12]. The growth in test [13] was 107%; in [14], 101%; in test [15] it was 111%; in test [16], 101%; in test [17], 100%; in test [18], 102%. The growth is 109% in [19] and 104% in [20].

In the case of `CSc1nc2ccccc2cc1/C=[N+](\[O-])c1ccccc1`, the growth in test [1] is 70%; in [2] it was 73.9%; in test [3], 85.7%; in [4], 67.9%; in test [5] it was 92.1%; in test [6] it was 53.2%. The growth in [7] is 82.4%; in test [8], 97.6%; in [9], 74.6%; in test [10], 103%; in test [11] it was 87.7%; in [12] it was 15.1%. For the same compound, the growth in [13] is 46.1%; in test [14], 46.5%; in [15] it was 83.8%; in test [16], 56.6%; in test [17], 86.7%; in [18], 19.7%. In addition, the figures for the growth in [19] and in [20] were 90% and 27.6%, respectively.

With `COc1ccc(/C=C/C(=O)c2ccc(Nc3ccnc4cc(Cl)ccc34)cc2)cc1`, the growth was 76.2% in [1]; 123% in [2]; 131% in test [3]; 72.3% in test [4]; 101% in test [5]; 37.9% in test [6]. In addition, the growth in test [7] is 73.3%; in test [8] it was 103%; in test [9] it was 72.8%; in [10] it was 117%; in test [11], 103%; in test [12], 45%. In addition, the growth in test [13] is 142%; in test [14], 80.7%; in [15] it was 13.5%; in test [16] it was 100%; in test [17], 77.4%; in test [18], 86.8%. Besides, the growth in test [19] is 102%; in test [20] it was 87.8%.

`C=CCOC(=O)Nc1cccn([C@H](Cc2ccccc2)C(=O)NCCC(C)C)c1=O`: the growth is 89.7% in test [1]; 82% in [2]; 103% in test [3]; 104% in test [4]; 105% in test [5]; 87.5% in test [6]. For the same compound, the growth in [7] is 99.5%; in test [8] it was 97.9%; in test [9], 112%; in [10], 110%; in [11] it was 110%; in test [12], 110%. Moreover, the growth in [13] was 103%; in test [14], 101%; in [15], 110%; in test [16], 106%; in [17], 94.5%; in test [18], 109%. Also, the growth in test [19] is 102%; in test [20], 121%.

Take `COC12C=C/C(=C(/C(=O)OCc3ccncn3)C(=O)CCCCCCCCC3(OC)C=C/C(=C(/C(=O)OCc4ccncn4)C(=O)CCCCCCCC1)O3)O2`: the growth in test [1] is -37.2% (active); in [2], -71.8% (active); in [3] it was -76.5% (active); in test [4], 23%; in test [5] it was 1.29% (active); in test [6] it was -53.6% (active). Also, the growth in test [7] is -13.1% (active); in test [8], 6.41% (active); in test [9], -71.2% (active); in test [10] it was 3.33% (active); in test [11], -41.8% (active); in test [12], -5.58% (active). The growth in test [13] is -54.3% (active); in test [14], 10.6%; in [15] it was -77.3% (active); in [16], -3.7% (active); in test [17], -15.9% (active); in test [18] it was -18.2% (active). Further, the growth in test [19] was 4.41% (active); in test [20], -22.1% (active).

With `O=C(Nc1cccc(-c2ccc(Cl)c(C(F)(F)F)c2)c1)C1CCN(Cc2cccc3cccnc23)CC1`, the growth in test [1] is 48.2%; in test [2], 45.9%; in test [3], 35.5%; in test [4], 62.3%; in test [5], -87.2% (active); in test [6], 30.2%. Moreover, the growth in test [7] is -53% (active); in test [8], -30.8% (active); in [9] it was 31.9%; in test [10], -72.2% (active); in test [11], 10.8%; in test [12], -6.99% (active). Besides, the growth was -75.6% (active) in test [13]; -24.1% (active) in test [14]; 8.93% (active) in test [15]; 40.1% in [16]; -43.9% (active) in test [17]; -88.7% (active) in test [18]. Further, the growth is 19.8% in test [19] and -68.5% (active) in [20].
